Experimental data published in article PMC5540273 (PLoS ONE, 2017).

tested on: T1, LOK; conditions: concentration: 1 μM, replicates: in singlicate; n = 1
T1 construct: gene STK10
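Further: KINOMEscan kinase panel screen.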

| SMILES | %Inh [%] |
| --- | --- |
| COc1ccc(Nc2nccc(N3CCC(NC(=O)Nc4cccc(OC)c4)C3)n2)cc1 (stereo not drawn) [GSK1379742] | 0 |
| Cc1ccc(C)c(NC(=O)NC2CCN(c3ccnc(Nc4ccc(F)cc4)n3)C2)c1 (stereo not drawn) [GSK1379720] | 0 |
| c1ccc(-c2n[nH]cc2Nc2ccnc3ccccc23)nc1 [GW694077] | 0 |
| COc1cc(Nc2nccc(N3CCC(NC(=O)Nc4cccc(C(C)=O)c4)C3)n2)cc(OC)c1OC (stereo not drawn) [GSK1379753] | 20 |
| O=C(Nc1cccc(-c2nn3ncccc3c2-c2ccnc(Nc3ccccc3)n2)c1)c1c(F)cccc1F [GSK198271] | 99 |
| c1ccc(-c2cnc3nccnn23)cc1 [AH20685] | 0 |
| Cl.c1ccc(-c2ccc3c(Nc4ccc5[nH]ncc5c4)ccnc3c2)nc1 [GW440137] | 2 |
| Fc1ccc(-c2ncn(C3CCNCC3)c2-c2ccnc(Oc3ccc(-c4ccccc4)cc3)n2)cc1 [SB-245391] | 21 |
| Clc1ccc(-c2nn3ncccc3c2-c2ccnc(Nc3ccc4c(c3)OCCO4)n2)cc1 [GW829116] | 71 |
| Cc1ccc(F)c(C(=O)Nc2cccc(-c3nn4ccccc4c3-c3ccnc(Nc4cccc(F)c4)n3)c2)c1F [GSK361061] | 98.5 |
| CNC(=O)c1ccccc1Nc1nc(Nc2ccc(N3CCOCC3)cc2)ncc1Cl.Cl [GSK1576028] | 96.4 |
| Cc1cccc(Nc2nc(N[C@H]3CCNC3)ncc2C(N)=O)c1.Cl [GSK2197149] | 0 |
| CCn1c(-c2nonc2N)nc2c(C#CC(C)(C)O)nc(OC[C@H](N)c3ccccc3)cc21 [GSK943949] | 1 |
| COc1cc(Nc2ncc3c(C)nc(-c4cc5ccccc5[nH]4)n3n2)cc(OC)c1OC [GW869516] | 8 |
| Cl.NC(=O)c1cccc(Nc2nccc(Nc3ccc(Oc4c(Cl)cccc4Cl)c(Cl)c3)n2)c1 [GW659009] | 49 |
| Cl.c1ccc(-c2ccc3c(Nc4ccc5[nH]ccc5c4)ccnc3c2)nc1 [GW440138] | 51 |
| CN1CCN(CCCNc2nccc(-c3c(-c4ccc(F)cc4)nn4cc(C(F)(F)F)ccc34)n2)CC1 [GW621581] | 0 |

| SMILES | %Inh [%] |
| --- | --- |
| O=C(Nc1n[nH]c2cc(-c3ccoc3)ccc12)C1CC1 [SB-738481] | 0 |
| COc1cccc(C2=C(Nc3ccc(Cl)c(C(=O)O)c3)C(=O)NC2=O)c1 [SB-390769] | 0 |
| COc1cccc(-c2ccc3c(NC(=O)C4CC4)n[nH]c3n2)c1 [SB-710903] | 0 |
| COc1cccc(NC(=O)NC2CCN(c3ccnc(Nc4cc(OC)c(OC)c(OC)c4)n3)C2)c1 (stereo not drawn) [GSK1379763] | 43 |
| CN(C)S(=O)(=O)c1cc(-c2ccc3nccc(-c4cccc(S(N)(=O)=O)c4)c3c2)cnc1N [GSK1669921] | 0 |
| Cn1cc(-c2ccc3c(c2)CCN3C(=O)Cc2cccc(F)c2)c2c(N)ncnc21 [GSK2603358] | 91.9 |
| COc1ccc(CNC(=O)NC2CCN(c3ccnc(Nc4ccc(F)cc4)n3)CC2)cc1 [GSK1379788] | 0 |
| O=C(Nc1cccc(-c2nn3ccccc3c2-c2ccnc(Nc3cccc(F)c3)n2)c1)c1c(F)ccc(F)c1Cl [GSK357952] | 97.6 |
| Cl.Cl.NCC(NCc1ccc(-c2ccnc3[nH]ccc23)s1)c1ccccc1 (stereo not drawn) [GSK1321565] | 29 |
| CCc1ccc(-c2ccc3c(c2)-c2c(cnn2C)S(=O)(=O)N3C)cc1 | 16 |
| O=C(O)C(F)(F)F.O=C(O)C(F)(F)F.O=c1[nH]ccc2nc(N[C@@H]3CCCNC3)nc(Nc3ccc(S(=O)(=O)N4CCOCC4)cc3)c12 [GSK2177277] | 78 |
| Cc1occc1-c1ncc(OC[C@@H](N)Cc2c[nH]c3ccccc23)cc1-c1ccc2[nH]nc(C)c2c1.O=C(O)C(F)(F)F [GSK682037] | 85 |
| COCCOCCOc1cc2ncc3c4ccc(C#N)cc4[nH]c3c2cc1OC | 73 |
| CN(C)Cc1ccc(-c2ccc3c(Nc4ccc(Oc5ccccn5)cc4)ccnc3c2)o1 [GW567148] | 52 |
| Cc1ccc(C(=O)N2CC[C@@H](O)C2)cc1-n1c(C)cc(OCc2ccc(F)cc2F)c(Br)c1=O | 0 |
| Cn1cc(-c2[nH]c3cc(NC(=O)[C@H](N)C4CCCCC4)cc4c3c2C=NNC4=O)cn1 | 17 |
